SW480 rerep – induces DNA re-replication in SW480 colon adenocarcinoma cells; 340,000 tested, 1.8% active; Potency, µM (series often up to 46.1 µM), inactives show at the top dose re-replication activation, hits mostly activators; SW480 DNA re-replication, Hoechst DNA content imaging, 48 h; note: potency is the fitted concentration of half-maximal effect; % of control where 0% means no effect; nearly all actives have a fitted effect of over 55% in size
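First, 250 cells per well were seeded. Next, compound or vehicle (23 nL) was pinned in, plates sat 48 hr at 37 C. Finally Hoechst was added for 40 min before fluorescence scanning.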
S-ASM inh – human S-ASM enzyme inhibition | placental ASM, HMU-PC fluorogenic substrate, 60 min | 340,000 tested, 0.006% active | P17405 | Potency, µM (titrated, usually from 57.5 µM), for inactives: at the top dose activity change, negative = inhibition, hits mostly inhibitors; note: potency is the fitted concentration of half-maximal effect
Target sequence (P17405 47-631 limits assumed): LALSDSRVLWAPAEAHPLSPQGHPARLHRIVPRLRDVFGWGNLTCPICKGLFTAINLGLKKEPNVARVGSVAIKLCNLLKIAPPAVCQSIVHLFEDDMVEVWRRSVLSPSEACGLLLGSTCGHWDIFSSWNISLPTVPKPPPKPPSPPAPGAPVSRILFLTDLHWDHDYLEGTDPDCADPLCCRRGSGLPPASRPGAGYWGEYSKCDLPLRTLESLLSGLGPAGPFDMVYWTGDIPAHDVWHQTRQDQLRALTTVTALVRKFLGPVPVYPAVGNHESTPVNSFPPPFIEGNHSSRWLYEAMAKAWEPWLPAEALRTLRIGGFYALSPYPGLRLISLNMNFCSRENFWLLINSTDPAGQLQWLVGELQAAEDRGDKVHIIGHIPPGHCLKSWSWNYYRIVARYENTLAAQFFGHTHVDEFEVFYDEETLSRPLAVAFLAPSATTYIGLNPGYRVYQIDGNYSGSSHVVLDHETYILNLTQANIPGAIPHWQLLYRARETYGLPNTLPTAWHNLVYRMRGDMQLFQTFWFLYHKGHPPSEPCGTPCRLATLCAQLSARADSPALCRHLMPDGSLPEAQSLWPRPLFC
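qHTS format. ASM enzyme prepared from human placenta hydrolyses the fluorogenic substrate HMU-PC0 (9 uM final) over 60 min at 37 °C after a 10 min compound preincubation.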
Giardia kill – kills Giardia lamblia; 340,000 tested, 0.15% active; activity change, % at 7.66 µM, hits read low; AID 540267; Giardia lamblia trophozoite viability; in the data active = activity change below about -80%; inconclusive = between about -30% and that limit;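 note: parasites exposed to compound for two days anaerobically before the ATP read; % is set by controls: 0 for no effect and ±100 for the full control effect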
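Viability, read as ATP luminescence: trophozoites at 100 cells/well, compound added, 48 hrs anaerobic at 37 deg C, then 15-30 min room-temperature development before reading.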
KB-3-1 tox – KB-3-1 parental cell cytotoxicity; KB-3-1 viability, CellTiter-Glo ATP luminescence, 72 h; AID 1347075; Potency, µM (titrated, usually from 46.1 µM), hits mostly cytotoxic; 400,000 tested, 1.4% active; note: potency is the fitted concentration of half-maximal effect; % is set by controls: 0 for no effect and ±100 for the full control effect; nearly all actives have a fitted effect of over 60% in size
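KB-3-1 cells, DMEM (no phenol red) + 10% FBS; compound by pin transfer, 72 h, 37 °C. Readout: CellTiter-Glo luminescence after 10 min. Data normalized, curve-fitted.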
MCF10A rereplic – DNA re-replication induction in MCF 10a cells; MCF 10A DNA re-replication, Hoechst nuclear intensity, 48 h; Potency, µM (series often up to 46.1 µM), inactives show top-dose activity, positive = re-replication, actives largely listed as activators; 350,000 tested, 2.9% active; note: potency is the fitted concentration of half-maximal effect; % of control where 0% means no effect; nearly all actives have a fitted effect of over 50% in size
KB-V1 MDR tox – kills drug-selected multidrug resistant KB-V1 cells; KB-V1 MDR cells viability, CellTiter-Glo, 72 h; Potency, µM (top dose mostly 46.1 µM), actives largely listed as cytotoxic; 400,000 tested, 3.4% active; note: potency is the fitted concentration of half-maximal effect; % is set by controls: 0 for no effect and ±100 for the full control effect; nearly all actives have a fitted effect of over 60% in size
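Potencies derive from concentration-effect curves fitted to normalized luminescence (CellTiter-Glo) of KB-V1 cells treated for 72 h at 37 degrees C in phenol-red-free DMEM containing 10% FBS.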
The depositor's hits bear a star. Compounds with a hit are over-represented: about 6.9% of the library has one in this group of screens. Unless noted, calls come from the whole dose curve; as a rule, active = well fitted curve in the direction sought with a large enough effect; inconclusive = small, poorly fitted or top-dose-only effect, or another doubt; inactive = no such curve, though single readings can be large; an effect the other way counts as inactive or inconclusive.

Screening Cc1c(NC(=O)/C(C#N)=C/c2ccc(-c3cccc(Cl)c3)o2)c(=O)n(-c2ccccc2)n1C returned SW480 rerep inconclusive, S-ASM inh -13.3%, Giardia kill 2.3, KB-3-1 tox inconclusive, MCF10A rereplic inconclusive and KB-V1 MDR tox 9.2µM*.
`Cn1nccc1C(=O)c1ccc(Cl)cc1` gave SW480 rerep -14.0%, S-ASM inh 0.8%, Giardia kill -2.1, KB-3-1 tox inactive, MCF10A rereplic -15.0% and KB-V1 MDR tox inactive.
`COC(=O)c1cc(OC)c(OC)cc1NC(=O)c1c(-c2ccccc2Cl)noc1C` gave SW480 rerep inconclusive, S-ASM inh -11.6%, Giardia kill -14.0, KB-3-1 tox inconclusive, MCF10A rereplic 26.5% and KB-V1 MDR tox 3.26µM*.
Cn1c(/C=C/c2ccc(Cl)cc2)c([N+](=O)[O-])c(=O)n(C)c1=O was read as SW480 rerep 17.8%, S-ASM inh -5.4%, Giardia kill -14.4, KB-3-1 tox inconclusive, MCF10A rereplic 7.31µM* and KB-V1 MDR tox inactive.
`Clc1ccc(N=NN2CCOCC2)cc1` gave SW480 rerep -73.7%, S-ASM inh -2.3%, Giardia kill -5.8, KB-3-1 tox inactive, MCF10A rereplic inconclusive and KB-V1 MDR tox inactive.
`COC(=O)c1c(-c2ccccc2)csc1NC(=O)c1c(-c2ccccc2)noc1C` gave SW480 rerep inconclusive, S-ASM inh -2.7%, Giardia kill -22.1, KB-3-1 tox inactive, MCF10A rereplic inconclusive and KB-V1 MDR tox 5.8µM*.
For COc1ccccc1NS(=O)(=O)c1cccc(C(=O)N/N=C/c2ccc([N+](=O)[O-])o2)c1 the results were SW480 rerep 13µM*, S-ASM inh -7.7%, Giardia kill inconclusive, KB-3-1 tox inconclusive, MCF10A rereplic 20.6µM* and KB-V1 MDR tox inconclusive.
`C[N+]1=C(/C=C/Nc2ccccc2Cl)C(C)(C)c2ccccc21` gave SW480 rerep 8.2%, S-ASM inh -4.0%, Giardia kill -2.2, KB-3-1 tox inactive, MCF10A rereplic 5.3% and KB-V1 MDR tox inconclusive.
CC(C)Cn1c(-c2csc3c2CCCC3)n[nH]c1=S was read as SW480 rerep -8.1%, S-ASM inh -2.0%, Giardia kill 34.1, KB-3-1 tox inactive, MCF10A rereplic 8.5% and KB-V1 MDR tox 20.6µM*.
Screening CCOc1ccc(-c2nc(N)ncc2-c2ccc(OC)cc2)c(O)c1 returned SW480 rerep inconclusive, S-ASM inh -5.9%, Giardia kill 2.8, KB-3-1 tox inconclusive, MCF10A rereplic -52.9% and KB-V1 MDR tox 7.31µM*.
Cc1cccc(Nc2nc(NC(C)C)nc(Oc3ccc(=O)n(C)n3)n2)c1 was read as SW480 rerep -18.7%, S-ASM inh -0.8%, Giardia kill -3.0, KB-3-1 tox inactive, MCF10A rereplic -3.5% and KB-V1 MDR tox 8.2µM*.
Screening c1ccc2c(c1)nc(N1CCCCCC1)c1ccccc12 returned SW480 rerep inconclusive, S-ASM inh 8.3%, Giardia kill 13.5, KB-3-1 tox inactive, MCF10A rereplic inconclusive and KB-V1 MDR tox inactive.
Cc1ccc(C)c(N2N=C(C(=O)Nc3ccccc3N3CCCC3)CCC2=O)c1 was read as SW480 rerep inconclusive, S-ASM inh -9.9%, Giardia kill 11.7, KB-3-1 tox inactive, MCF10A rereplic 20.6µM* and KB-V1 MDR tox inconclusive.
For O=C(Nc1ccccc1C(F)(F)F)C1CCCC1 the results were SW480 rerep -4.8%, S-ASM inh -1.6%, Giardia kill -15.0, KB-3-1 tox inactive, MCF10A rereplic 0.0% and KB-V1 MDR tox inactive.
Screening O=C(Cn1cnc2c(cnn2-c2ccccc2)c1=O)N1CCN(c2ccc(F)cc2)CC1 returned SW480 rerep -5.4%, S-ASM inh -0.1%, Giardia kill -25.3, KB-3-1 tox inactive, MCF10A rereplic -1.8% and KB-V1 MDR tox inconclusive.
Screening COc1ccccc1-c1nc(C#N)c(N2CCCCCC2)o1 returned SW480 rerep -13.6%, S-ASM inh 6.8%, Giardia kill -19.3, KB-3-1 tox inactive, MCF10A rereplic inconclusive and KB-V1 MDR tox inconclusive.
For CCOc1ccccc1NC(=O)Cn1c(=O)n(Cc2ccco2)c(=O)c2cccnc21 the results were KB-3-1 tox inactive and KB-V1 MDR tox inactive.
Screening Cc1cc(NCc2ccccc2)n2ncc(-c3ccccc3)c2n1 returned SW480 rerep inconclusive, S-ASM inh 16.3%, Giardia kill 0.6, KB-3-1 tox inconclusive, MCF10A rereplic 18.4µM* and KB-V1 MDR tox inactive.
O=C(CSc1n[nH]c(=O)n1C1CC1)Nc1ccccc1 was read as SW480 rerep 2.8%, S-ASM inh -1.1%, Giardia kill -0.8, KB-3-1 tox inactive, MCF10A rereplic 12.7% and KB-V1 MDR tox inactive.
Cc1ccc(NC(=O)CN2C(=O)COc3ccc(S(=O)(=O)NC4CCCC4)cc32)cc1Cl was read as KB-3-1 tox inactive and KB-V1 MDR tox inactive.
`O=C1c2ccccc2-c2cccc(NS(=O)(=O)c3ccc(C(F)(F)F)cc3)c21` gave SW480 rerep 18.5%, S-ASM inh inconclusive, Giardia kill -2.5, KB-3-1 tox inconclusive, MCF10A rereplic 4.0% and KB-V1 MDR tox 23.1µM*.
For O=C(c1ccc2c(=O)n(Cc3ccco3)c(=S)[nH]c2c1)N1CCN(Cc2ccc3c(c2)OCO3)CC1 the results were Giardia kill 3.0.
Screening CSc1ccccc1NC(=O)CN(C)C(C)C(=O)NCc1ccc2c(c1)OCO2 (centres undefined) returned SW480 rerep 1.1%, S-ASM inh 2.6%, Giardia kill -3.5, KB-3-1 tox inactive, MCF10A rereplic 10.6% and KB-V1 MDR tox inactive.
`C[n+]1ccc(/C=C/c2cc[n+](C)c3ccccc23)c2ccccc21` gave KB-3-1 tox inconclusive and KB-V1 MDR tox inactive.
For O=C(Nc1ccc(Cc2ccncc2)cc1)C1CCC(N2C(=O)C3C4C=CC(C5CC45)C3C2=O)CC1 (centres undefined) the results were SW480 rerep 14.2%, S-ASM inh 1.0%, Giardia kill 7.2, KB-3-1 tox inconclusive, MCF10A rereplic inconclusive and KB-V1 MDR tox 11.6µM*.
For Cc1cc2c(OCC(CNC(C)(C)C)OC(=O)c3ccccc3)cccc2[nH]1 (centres undefined) the results were SW480 rerep -1.7% and MCF10A rereplic 2.8%.
`CCOCCn1c(C)c(C(=O)OCC)c2cc(O)c3ccccc3c21` gave SW480 rerep -1.0%, S-ASM inh -2.7%, Giardia kill 2.6, KB-3-1 tox inactive, MCF10A rereplic 14.2% and KB-V1 MDR tox 2.06µM*.
